Data published in PubChem BioAssay (Tox21).
Inconclusive results are not listed. Entries that show only a call come without a potency. Calls of active or inactive are those of the source. Calls follow the shape of the dose curve; as a rule, active = well fitted activation curve with a large enough effect in the signal ratio in the repeat runs (not every such curve was filed as active); inconclusive = weak or mixed curves; inactive = flat fitted curve, though single readings scatter; the % refers to the signal ratio.

test: p53 small molecule agonists, cell-based qHTS assay (AID 1963582); conditions: HCT-116 p53RE-bla reporter, beta-lactamase FRET ratio, 16 h; series mostly up to 66 µM
Text: National Center for Advancing Translational Sciences [NCATS]
Division of Preclinical Innovation [DPI]
U.S. Environmental Protection Agency [EPA]
National Institutes of Environmental Health Sciences [NIEHS]
National Toxicology Program [NTP]
U.S. Food and Drug Administration [FDA]
p53, a tumor suppressor protein, is activated following cellular insult, including DNA damage and other cellular stresses. The activation of p53 regulates cell fate by inducing DNA repair, cell cycle arrest, apoptosis, or cellular senescence. The activation of p53, therefore, is a good indicator of DNA damage and other cellular stresses. […] The activation of the reporter gene under culture conditions can be detected by fluorescence intensity. This cell line was used to screen the Tox21 10K compound library in a 1536-well plate format and to identify agonists that activate the p53 signaling pathway.
Tox21 Assay Protocol Summary:
The p53RE-bla cells were dispensed at 4,000 cells/5 ul/well in 1536-well black wall/clear bottom plates using a Multidrop dispenser. After the assay plates were incubated at a 37 C/5% CO2 incubator for 5 hours, 23 nL of compounds dissolved in DMSO, positive controls or DMSO only was transferred to the assay plate by a pin tool. The plates were incubated at 37 C for 16 hours. After 1 uL of LiveBLAzerTM B/G FRET substrate was added using a Flying Reagent Dispenser, the plates were incubated at room temperature for 2 hours, and fluorescence intensity was measured by an Envision plate reader.

Row | Compound | Potency
1 | CCCCCCCCCCCCS | inactive
2 | C=CC(=O)OCCC(=O)O | inactive
3 | Nc1nc2ncc(CNc3ccc(C(=O)N[C@@H](CCC(=O)O)C(=O)O)cc3)nc2c(=O)[nH]1 | inactive
4 | O=C(Cl)c1c(Cl)c(Cl)c(C(=O)Cl)c(Cl)c1Cl | inactive
5 | CCCCNS(=O)(=O)c1ccccc1 | inactive
6 | CCN(CCN)c1cccc(C)c1 | inactive
7 | O=C(O)c1cn(-c2ccc(F)cc2)c2cc(N3CCNCC3)c(F)cc2c1=O | inactive
8 | Oc1ccc(Cc2ccccc2O)cc1 | inactive
9 | CCCCCCCC(=O)O | inactive
10 | CC(=O)c1ccccc1 | inactive
11 | CCCC(O)C(CC)CO (stereo not given) | inactive
12 | COCC(C)O (stereo not given) | inactive
13 | Cc1cccc2ccccc12 | inactive
14 | CCC(C)(C)C(=O)O[C@H]1C[C@@H](C)C=C2C=C[C@H](C)[C@H](CC[C@@H]3C[C@@H](O)CC(=O)O3)[C@H]21 | inactive
15 | NC(=O)c1cnccn1 | inactive
16 | CC1=CC(C)(C)Nc2ccccc21 | inactive
17 | CC1(C)C(=O)N(Cl)C(=O)N1Cl | inactive
18 | CN(C)Cc1cc(CN(C)C)c(O)c(CN(C)C)c1 | inactive
19 | CCC(O)OCCCOC (stereo not given) | inactive
20 | C[Si](C)(C)N[Si](C)(C)C | inactive

Row | Compound | Potency
21 | OCC1CCCO1 (stereo not given) | inactive
22 | CN(C)CCOC(C)(c1ccccc1)c1ccccn1 (stereo not given) | inactive
23 | Clc1cc(Cl)c(Cl)cc1Cl | inactive
24 | CC(=O)c1ccccn1 | inactive
25 | C#CCN(C)Cc1ccccc1 | inactive
26 | CCCCCCCCCCCCc1ccccc1 | inactive
27 | C=CCOC(=O)c1ccccc1C(=O)OCC=C | inactive
28 | CC1(C)[C@@H]2CC[C@@]1(C)C(=O)C2 | inactive
29 | CCCCCC1C(=O)CCC1CC(=O)OC (stereo not given) | inactive
30 | COC(=O)CCC(=O)OC | inactive
31 | COc1cc(C=O)ccc1O | inactive
32 | O=C1O[C@H](CO)[C@@H](O)[C@H](O)[C@H]1O | inactive
33 | CCCCCCCCCCCCCCCC(=O)OC(C)C | inactive
34 | CC1(C)NC(=O)N(c2ccc([N+](=O)[O-])c(C(F)(F)F)c2)C1=O | inactive
35 | CSc1ccc(Cl)cc1 | inactive
36 | CC(=O)Nc1ccc(CC(=O)O)cc1 | inactive
37 | O=c1[nH]nnc2ccccc12 | inactive
38 | c1ccc2c(c1)ccc1ccccc12 | inactive
39 | NC(=O)/N=N/C(N)=O | inactive
40 | CCCCC1C(=O)N(c2ccccc2)N(c2ccccc2)C1=O | inactive
